According to PubChem BioAssay AID1159580 (chemical genetic matrix, 2015):
Screen size: about 5,500 compounds; about 2,000 (36%) were called active. Not shown: some 18% with an inconclusive outcome. Rule as the data show it: active = normalized growth mostly below about 0.91 (no sharp cut-off); inconclusive = no clear call, values can overlap the other calls; inactive = mostly above about 0.92. The list shows a part of the results.

Assay: chemical genetic growth profiling, strain panel (AID 1159580);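 also: tested at 20 µM; growth read once vehicle control cultures reached saturation at 30 °C; 1 = growth at the plate median or of vehicle wells; lower values mean less growth of the strain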
Conditions: S. cerevisiae deletion strains, growth OD

Measured: normalized growth

CC(CC(C(N)=O)(c1ccccc1)c1ccccc1)N(C)C (stereo not given)
inactive: locus YAL021C, strain ccr4, stronger effect = lower value 0.952 | locus YAL026C, strain drs2, stronger effect = lower value 0.977 | locus YAL030W, strain snc1, stronger effect = lower value 0.996 | locus YBL061C, strain skt5, stronger effect = lower value 0.983 | locus YBR009C, strain hhf1, stronger effect = lower value 0.988 | locus YBR023C, strain chs3, stronger effect = lower value 0.949 | locus YBR171W, strain sec66, stronger effect = lower value 0.967 | locus YBR231C, strain swc5, stronger effect = lower value 0.994 | locus YBR279W, strain paf1, stronger effect = lower value 0.995 | locus YCL011C, strain gbp2, stronger effect = lower value 0.963 | locus YCL016C, strain dcc1, stronger effect = lower value 0.989 | locus YCL061C, strain MRC1, stronger effect = lower value 0.981 | locus YCL069W, strain vba3, stronger effect = lower value 0.976 | locus YCR088W, strain abp1, stronger effect = lower value 0.973 | locus YDL005C, strain med2, stronger effect = lower value 0.989 | locus YDL040C, strain nat1, stronger effect = lower value 0.996 | locus YDR001C, strain nth1, stronger effect = lower value 0.974 | locus YDR069C, strain doa4, stronger effect = lower value 0.973 | locus YDR137W, strain rgp1, stronger effect = lower value 0.968 | locus YDR159W, strain sac3, stronger effect = lower value 0.981 | locus YDR195W, strain ref2 0.981 | locus YDR297W, strain sur2, stronger effect = lower value 0.983 | locus YDR334W, strain swr1, stronger effect = lower value 0.942 | locus YDR335W, strain msn5, stronger effect = lower value 0.978 | locus YDR392W, strain spt3, stronger effect = lower value 0.958 | locus YEL003W, strain gim4, stronger effect = lower value 0.982 | locus YEL037C, strain rad23, stronger effect = lower value 0.939 | locus YEL061C, strain CIN8 (second series), stronger effect = lower value 0.982 | locus YER015W, strain faa2, stronger effect = lower value 1.01 | locus YER016W, strain bim1, stronger effect = lower value 0.982 | locus YER111C, strain swi4, stronger effect = lower value 0.994 | locus YER155C, strain BEM2 (second series), stronger effect = lower value 0.985 | locus YFR010W, strain ubp6, stronger effect = lower value 0.964 | locus YGL167C, strain pmr1, stronger effect = lower value 0.988 | locus YGL173C, strain kem1, stronger effect = lower value 0.975 | locus YGL227W, strain vid30, stronger effect = lower value 0.989 | locus YGL240W, strain doc1, stronger effect = lower value 0.981 | locus YGL253W, strain hxk2, stronger effect = lower value 0.937 | locus YHR013C, strain ard1, stronger effect = lower value 0.951 | locus YHR027C, strain rpn1, stronger effect = lower value 0.978 | locus YHR030C, strain SLT2, stronger effect = lower value 1.02 | locus YHR079C, strain IRE1, stronger effect = lower value 1.02 | locus YHR142W, strain chs7, stronger effect = lower value 0.957 | locus YJL092W, strain hpr5, stronger effect = lower value 0.969 | locus YJL095W, strain BCK1 (second series), stronger effect = lower value 0.983 | locus YJL095W, strain BCK1, stronger effect = lower value 0.992 | locus YJL115W, strain asf1, stronger effect = lower value 0.962 | locus YJL129C, strain trk1, stronger effect = lower value 0.952 | locus YJL154C, strain vps35, stronger effect = lower value 0.984 | locus YJL164C, strain tpk1, stronger effect = lower value 0.974 | locus YJL166W, strain qcr8, stronger effect = lower value 0.987 | locus YJL187C, strain SWE1, stronger effect = lower value 0.984 | locus YJR066W, strain TOR1, stronger effect = lower value 0.969 | locus YKL160W, strain elf1, stronger effect = lower value 0.978 | locus YKR026C, strain gcn3, stronger effect = lower value 0.979 | locus YKR091W, strain srl3, stronger effect = lower value 0.987 | locus YLL001W, strain dnm1, stronger effect = lower value 0.994 | locus YLL026W, stronger effect = lower value 0.986 | locus YLL041C, strain sdh2, stronger effect = lower value 0.979 | locus YLR027C, strain aat2, stronger effect = lower value 0.989 | locus YLR113W, strain HOG1, stronger effect = lower value 0.999 | locus YLR221C, strain rsa3, stronger effect = lower value 0.979 | locus YLR258W, strain gsy2, stronger effect = lower value 0.978 | locus YLR262C, strain YPT6 (second series), stronger effect = lower value 0.977 | locus YLR320W, strain mms22, stronger effect = lower value 0.992 | locus YLR342W, strain FKS1, stronger effect = lower value 0.986 | locus YLR357W, strain rsc2, stronger effect = lower value 0.992 | locus YLR370C, strain arc18, stronger effect = lower value 0.984 | locus YLR384C, strain iki3, stronger effect = lower value 0.994 | locus YML120C, strain ndi1, stronger effect = lower value 0.97 | locus YMR058W, strain fet3, stronger effect = lower value 0.967 | locus YMR125W, strain sto1, stronger effect = lower value 0.995 | locus YMR129W, stronger effect = lower value 0.972 | locus YMR205C, strain PFK2, stronger effect = lower value 0.965 | locus YMR231W, strain pep5, stronger effect = lower value 0.983 | locus YNL071W, strain lat1, stronger effect = lower value 0.979 | locus YNL183C, strain NPR1, stronger effect = lower value 0.973 | locus YNL209W, strain ssb2, stronger effect = lower value 0.983 | locus YNL248C, strain rpa49, stronger effect = lower value 0.941 | locus YNL322C, strain KRE1 (second series), stronger effect = lower value 0.983 | locus YNR049C, strain mso1, stronger effect = lower value 0.976 | locus YOR001W, strain rrp6, stronger effect = lower value 0.959 | locus YOR070C, strain gyp1, stronger effect = lower value 0.99 | locus YOR080W, strain dia2, stronger effect = lower value 0.971 | locus YOR083W, strain WHI5, stronger effect = lower value 0.973 | locus YOR106W, strain vam3, stronger effect = lower value 0.982 | locus YOR231W, strain MKK1, stronger effect = lower value 1.04 | locus YOR265W, strain rbl2, stronger effect = lower value 0.991 | locus YOR270C, strain vph1, stronger effect = lower value 0.954 | locus YOR290C, strain snf2, stronger effect = lower value 0.988 | locus YPL051W, strain arl3, stronger effect = lower value 0.996 | locus YPL078C, strain atp4, stronger effect = lower value 0.94 | locus YPL106C, strain sse1, stronger effect = lower value 0.968 | locus YPL240C, strain hsp82, stronger effect = lower value 0.967 | locus YPL256C, strain CLN2, stronger effect = lower value 1.03
